Measured values published in publication PMC9911399, “Two distinct binding modes provide the RNA-binding protein RbFox with extraordinary sequence specificity”.
Changes are numbered by the printed parent chain; changes in the protein carry UniProt numbers. In all, about 16,000 sequences were measured (“ka relative to ugcaugu”: median about 0.096, highest 2% from about 0.35 on). This is one part of a sample in which the highest values are shown more often than they occur.

T1: RBFOX1 RRM RbFoxmut (Fox-RRM*) (Homo sapiens, UniProt Q9NWB1 109-208, R118D;E147R;N151S;E152T)
T1 sequence: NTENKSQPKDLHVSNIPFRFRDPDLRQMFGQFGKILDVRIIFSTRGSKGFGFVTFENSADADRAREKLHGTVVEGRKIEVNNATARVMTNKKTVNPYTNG

B1: GCAUCAG (DNA:RNA)
RNA: GGGAGACCGGAAUUCAGAUUGUCCGCAUCAGUUAAAUCCCGUCGUAGCCACCA
DNA 1: CAATCTGAATTCCGGTCTCCC
DNA 2: TGGTGGCTACGACGGGATT
B2: CGCAUCG (DNA:RNA)
RNA: B1 RNA with G25C, C26G, A27C, U28A, C29U, A30C
DNA 1: CAATCTGAATTCCGGTCTCCC
DNA 2: TGGTGGCTACGACGGGATT
B3: GCAAUCG (DNA:RNA)
RNA: B1 RNA with U28A, C29U, A30C
DNA 1: CAATCTGAATTCCGGTCTCCC
DNA 2: TGGTGGCTACGACGGGATT
B4: GCAUCCG (DNA:RNA)
RNA: B1 RNA with A30C
DNA 1: CAATCTGAATTCCGGTCTCCC
DNA 2: TGGTGGCTACGACGGGATT
B5: GCAUCUG (DNA:RNA)
RNA: B1 RNA with A30U
DNA 1: CAATCTGAATTCCGGTCTCCC
DNA 2: TGGTGGCTACGACGGGATT
B6: GCAUCAA (DNA:RNA)
RNA: B1 RNA with G31A
DNA 1: CAATCTGAATTCCGGTCTCCC
DNA 2: TGGTGGCTACGACGGGATT
B7: GCACCGC (DNA:RNA)
RNA: B1 RNA with U28C, A30G, G31C
DNA 1: CAATCTGAATTCCGGTCTCCC
DNA 2: TGGTGGCTACGACGGGATT
B8: GCAUCAC (DNA:RNA)
RNA: B1 RNA with G31C
DNA 1: CAATCTGAATTCCGGTCTCCC
DNA 2: TGGTGGCTACGACGGGATT
B9: GCACCGG (DNA:RNA)
RNA: B1 RNA with U28C, A30G
DNA 1: CAATCTGAATTCCGGTCTCCC
DNA 2: TGGTGGCTACGACGGGATT
B10: GCAUCGC (DNA:RNA)
RNA: B1 RNA with A30G, G31C
DNA 1: CAATCTGAATTCCGGTCTCCC
DNA 2: TGGTGGCTACGACGGGATT
B11: GCAUCGG (DNA:RNA)
RNA: B1 RNA with A30G
DNA 1: CAATCTGAATTCCGGTCTCCC
DNA 2: TGGTGGCTACGACGGGATT
B12: GAAUCGG (DNA:RNA)
RNA: B1 RNA with C26A, A30G
DNA 1: CAATCTGAATTCCGGTCTCCC
DNA 2: TGGTGGCTACGACGGGATT
B13: AGAGCGA (DNA:RNA)
RNA: B1 RNA with G25A, C26G, U28G, A30G, G31A
DNA 1: CAATCTGAATTCCGGTCTCCC
DNA 2: TGGTGGCTACGACGGGATT
B14: CCCUUUC (DNA:RNA)
RNA: B1 RNA with G25C, A27C, C29U, A30U, G31C
DNA 1: CAATCTGAATTCCGGTCTCCC
DNA 2: TGGTGGCTACGACGGGATT
B15: UACGGGG (DNA:RNA)
RNA: B1 RNA with G25U, C26A, A27C, U28G, C29G, A30G
DNA 1: CAATCTGAATTCCGGTCTCCC
DNA 2: TGGTGGCTACGACGGGATT
B16: CCGCCGG (DNA:RNA)
RNA: B1 RNA with G25C, A27G, U28C, A30G
DNA 1: CAATCTGAATTCCGGTCTCCC
DNA 2: TGGTGGCTACGACGGGATT
B17: AGGCCUA (DNA:RNA)
RNA: B1 RNA with G25A, C26G, A27G, U28C, A30U, G31A
DNA 1: CAATCTGAATTCCGGTCTCCC
DNA 2: TGGTGGCTACGACGGGATT
B18: AGAGUUC (DNA:RNA)
RNA: B1 RNA with G25A, C26G, U28G, C29U, A30U, G31C
DNA 1: CAATCTGAATTCCGGTCTCCC
DNA 2: TGGTGGCTACGACGGGATT
B19: GCGAGUG (DNA:RNA)
RNA: B1 RNA with A27G, U28A, C29G, A30U
DNA 1: CAATCTGAATTCCGGTCTCCC
DNA 2: TGGTGGCTACGACGGGATT
B20: GCAUCGU (DNA:RNA)
RNA: B1 RNA with A30G, G31U
DNA 1: CAATCTGAATTCCGGTCTCCC
DNA 2: TGGTGGCTACGACGGGATT
B21: AGCACCG (DNA:RNA)
RNA: B1 RNA with G25A, C26G, A27C, U28A, A30C
DNA 1: CAATCTGAATTCCGGTCTCCC
DNA 2: TGGTGGCTACGACGGGATT
B22: AGCAUCC (DNA:RNA)
RNA: GGGAGACCGGAAUUCAGAUUGUCCAGCAUCCUUAAAUCCCGUCGUAGCCACCA
DNA 1: CAATCTGAATTCCGGTCTCCC
DNA 2: TGGTGGCTACGACGGGATT
B23: AUCCGCA (DNA:RNA)
RNA: B22 RNA with G26U, A28C, U29G, C31A
DNA 1: CAATCTGAATTCCGGTCTCCC
DNA 2: TGGTGGCTACGACGGGATT
B24: GCAUUGU (DNA:RNA)
RNA: B1 RNA with C29U, A30G, G31U
DNA 1: CAATCTGAATTCCGGTCTCCC
DNA 2: TGGTGGCTACGACGGGATT
B25: AGCAUCG (DNA:RNA)
RNA: B22 RNA with C31G
DNA 1: CAATCTGAATTCCGGTCTCCC
DNA 2: TGGTGGCTACGACGGGATT
B26: GCACCGU (DNA:RNA)
RNA: B1 RNA with U28C, A30G, G31U
DNA 1: CAATCTGAATTCCGGTCTCCC
DNA 2: TGGTGGCTACGACGGGATT
B27: GCAUCGA (DNA:RNA)
RNA: B1 RNA with A30G, G31A
DNA 1: CAATCTGAATTCCGGTCTCCC
DNA 2: TGGTGGCTACGACGGGATT
B28: GCAUCCA (DNA:RNA)
RNA: B1 RNA with A30C, G31A
DNA 1: CAATCTGAATTCCGGTCTCCC
DNA 2: TGGTGGCTACGACGGGATT
B29: AGGAUGG (DNA:RNA)
RNA: B22 RNA with C27G, C30G, C31G
DNA 1: CAATCTGAATTCCGGTCTCCC
DNA 2: TGGTGGCTACGACGGGATT
B30: UCGUACU (DNA:RNA)
RNA: B1 RNA with G25U, A27G, C29A, A30C, G31U
DNA 1: CAATCTGAATTCCGGTCTCCC
DNA 2: TGGTGGCTACGACGGGATT
B31: GGGGAUG (DNA:RNA)
RNA: B1 RNA with C26G, A27G, U28G, C29A, A30U
DNA 1: CAATCTGAATTCCGGTCTCCC
DNA 2: TGGTGGCTACGACGGGATT
B32: GGAUGUU (DNA:RNA)
RNA: B1 RNA with C26G, C29G, A30U, G31U
DNA 1: CAATCTGAATTCCGGTCTCCC
DNA 2: TGGTGGCTACGACGGGATT
B33: CGGGAUG (DNA:RNA)
RNA: B22 RNA with A25C, C27G, A28G, U29A, C30U, C31G
DNA 1: CAATCTGAATTCCGGTCTCCC
DNA 2: TGGTGGCTACGACGGGATT
B34: GGGAUGU (DNA:RNA)
RNA: B22 RNA with A25G, C27G, C30G, C31U
DNA 1: CAATCTGAATTCCGGTCTCCC
DNA 2: TGGTGGCTACGACGGGATT
B35: GGGGGGA (DNA:RNA)
RNA: B22 RNA with A25G, C27G, A28G, U29G, C30G, C31A
DNA 1: CAATCTGAATTCCGGTCTCCC
DNA 2: TGGTGGCTACGACGGGATT
B36: GAGAUGU (DNA:RNA)
RNA: B22 RNA with A25G, G26A, C27G, C30G, C31U
DNA 1: CAATCTGAATTCCGGTCTCCC
DNA 2: TGGTGGCTACGACGGGATT

Biological target: T1, RBFOX1 RRM RbFoxmut (Fox-RRM*)
Assay: EMSA; HiTS-Eq, 1 nM pool, 10 min; buffer printed only for the single-RNA assays: 10 mM Tris pH 7.5, 150 mM NaCl, 3.4 mM EDTA, 0.001% NP-40, 30 C
Conditions: tags: His6 N-terminal (pET28a); label: 5' 32P
Summary of the method: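 Relative association constants, normalised to the cognate motif, were derived by comparing read counts of each RNA species with those of the control reaction. The RNA sequenced was the free fraction, separated by 8% native PAGE after a 10 min equilibration in 50 µL of 1 nM 5′-radiolabelled RNA (7 randomized nucleotides) with increasing concentrations of purified wild-type or mutant RbFox RRM.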

Binder | binding signal
B1 | 0.382 KA relative to UGCAUGU
B2 | 0.625 KA relative to UGCAUGU
B3 | 0.0721 KA relative to UGCAUGU
B4 | 0.351 KA relative to UGCAUGU
B5 | 0.264 KA relative to UGCAUGU
B6 | 0.323 KA relative to UGCAUGU
B7 | 0.139 KA relative to UGCAUGU
B8 | 0.293 KA relative to UGCAUGU
B9 | 0.102 KA relative to UGCAUGU
B10 | 0.443 KA relative to UGCAUGU
B11 | 0.454 KA relative to UGCAUGU
B12 | 0.186 KA relative to UGCAUGU
B13 | 0.0748 KA relative to UGCAUGU
B14 | 0.0564 KA relative to UGCAUGU
B15 | 0.0585 KA relative to UGCAUGU
B16 | 0.0808 KA relative to UGCAUGU
B17 | 0.0817 KA relative to UGCAUGU
B18 | 0.0781 KA relative to UGCAUGU

Binder | binding signal
B19 | 0.184 KA relative to UGCAUGU
B20 | 0.578 KA relative to UGCAUGU
B21 | 0.104 KA relative to UGCAUGU
B22 | 0.237 KA relative to UGCAUGU
B23 | 0.167 KA relative to UGCAUGU
B24 | 0.228 KA relative to UGCAUGU
B25 | 0.437 KA relative to UGCAUGU
B26 | 0.172 KA relative to UGCAUGU
B27 | 0.675 KA relative to UGCAUGU
B28 | 0.338 KA relative to UGCAUGU
B29 | 0.177 KA relative to UGCAUGU
B30 | 0.0912 KA relative to UGCAUGU
B31 | 0.612 KA relative to UGCAUGU
B32 | 0.213 KA relative to UGCAUGU
B33 | 0.296 KA relative to UGCAUGU
B34 | 0.373 KA relative to UGCAUGU
B35 | 0.082 KA relative to UGCAUGU
B36 | 0.15 KA relative to UGCAUGU
